{
  "source": "PubChem BioAssay AID1671192",
  "about": "(National Center for Advancing Translational Sciences (NCATS), 2021)",
  "note": "Records with an inconclusive call do not appear. Calls of active or inactive are those of the source. Calls follow the shape of the dose curve; as a rule, active = well fitted curve in the direction sought with a large enough effect; inconclusive = small, poorly fitted or top-dose-only effect, or another doubt; inactive = no such curve, though single readings can be large or run the other way.",
  "data": [
    {"target": "Polyunsaturated fatty acid lipoxygenase ALOX15 (Homo sapiens) (UniProt P16050)", "sequence (P16050 whole entry, looked up)": "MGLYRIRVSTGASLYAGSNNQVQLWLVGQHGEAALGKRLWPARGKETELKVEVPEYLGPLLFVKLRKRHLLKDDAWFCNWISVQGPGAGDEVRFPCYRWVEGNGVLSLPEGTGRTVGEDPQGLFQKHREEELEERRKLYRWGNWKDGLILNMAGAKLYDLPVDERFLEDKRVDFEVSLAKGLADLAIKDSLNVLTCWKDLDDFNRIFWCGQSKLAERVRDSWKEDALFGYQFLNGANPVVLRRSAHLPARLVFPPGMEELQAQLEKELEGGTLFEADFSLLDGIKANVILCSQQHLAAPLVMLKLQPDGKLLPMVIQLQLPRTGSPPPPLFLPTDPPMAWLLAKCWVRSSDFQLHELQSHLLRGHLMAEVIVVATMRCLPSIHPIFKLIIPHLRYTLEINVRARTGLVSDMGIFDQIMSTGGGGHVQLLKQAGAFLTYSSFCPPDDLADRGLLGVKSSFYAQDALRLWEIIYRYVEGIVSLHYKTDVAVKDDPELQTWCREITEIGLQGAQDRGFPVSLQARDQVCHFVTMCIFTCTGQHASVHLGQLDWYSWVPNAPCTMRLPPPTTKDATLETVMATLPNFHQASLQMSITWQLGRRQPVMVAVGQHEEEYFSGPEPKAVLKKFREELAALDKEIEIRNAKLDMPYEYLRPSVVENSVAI", "test": "Counterscreen qHTS for inhibitors of human arachidonate 12S-lipoxygenase (ALOX12): ALOX15 Assay; also: 0% is about no effect", "settings": "purified ALOX15 enzyme activity; series mostly up to 110 µM; activity change, negative = inhibition: at the top concentration", "procedure,_shortened": "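Purified human ALOX15 (15hLO-1) at 40 nM in 25 mM HEPES, 0.01% Triton X-100, pH 7.5, preincubated with compound 15 min at RT. Then 50 uM arachidonic acid for 30 min; hydroperoxide detected by Fe-xylenol orange as the 573/405 nm absorbance ratio.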", "values": [
      {"smiles": "O=C(c1ccc2c(c1)OCO2)N1CCCC1c1nnc2n1CCNC2", "note": "(configuration not stated)", "activity change, negative = inhibition": "-14.1% (inactive)"},
      {"smiles": "C/C(=C\\c1ccccc1)CN1CCCC12Cc1ccccc1CNC2=O", "note": "(configuration not stated)", "activity change, negative = inhibition": "-13.7% (inactive)"},
      {"smiles": "CC(=O)Nc1ccc(C(=O)N2C3CCC2CN(C(C)C)C3)cc1", "activity change, negative = inhibition": "16.4% [at 146 µM] (inactive)"},
      {"smiles": "Cc1noc(C)c1C(=O)N1Cc2ccccc2CC2(CCN(CC3CCNCC3)C2)C1", "note": "(configuration not stated)", "activity change, negative = inhibition": "-0.0561% (inactive)"},
      {"smiles": "CC(=O)NCC(=O)N1Cc2ccccc2CC2(CCCN(CC3CCNC3)C2)C1", "note": "(configuration not stated)", "activity change, negative = inhibition": "-23.6% (inactive)"},
      {"smiles": "CNC(c1ccccc1)c1ccccc1", "activity change, negative = inhibition": "-18% [at 146 µM] (inactive)"},
      {"smiles": "O=C1NCc2ccccc2CC12CCCN2Cc1ccc(Cl)s1", "note": "(configuration not stated)", "activity change, negative = inhibition": "-26.2% [at 146 µM] (inactive)"},
      {"smiles": "COc1cccc(N2C(=O)NC(=NC3CCCC3)C23CCN(CC2CC2)C3)c1", "note": "(configuration not stated)", "activity change, negative = inhibition": "-4.92% (inactive)"},
      {"smiles": "CCCC(=O)N1Cc2ccccc2CC2(CCN(Cc3ccc(O)cc3)C2)C1", "note": "(configuration not stated)", "activity change, negative = inhibition": "3.88% (inactive)"},
      {"smiles": "C[S+](=O)([O-])N1Cc2ccccc2CC2(CCCCN2CC2CCNCC2)C1", "note": "(configuration not stated)", "activity change, negative = inhibition": "-4.91% (inactive)"},
      {"smiles": "Fc1ccc(OC2CN(CC3CC3)C2)cc1F", "activity change, negative = inhibition": "-14% [at 233 µM] (inactive)"},
      {"smiles": "O=c1n(-c2ccc(C(F)(F)F)cc2)nc2n1CCN(Cc1ccc(C(F)(F)F)cc1)C2", "activity change, negative = inhibition": "-22.9% (inactive)"},
      {"smiles": "O=C1NCc2ccccc2CC12CCN(Cc1cccc(Br)c1)C2", "note": "(configuration not stated)", "activity change, negative = inhibition": "-20.3% (inactive)"},
      {"smiles": "NC(Cc1ccccc1)C(=O)N1CCC2(CC1)CN(C(=O)c1ccc(Cl)cc1)CCO2", "note": "(configuration not stated)", "activity change, negative = inhibition": "-6.02% (inactive)"},
      {"smiles": "COc1ccc(CN2CC3(C2)C(=O)Nc2ccccc23)cc1", "activity change, negative = inhibition": "-29.7% [at 146 µM] (inactive)"},
      {"smiles": "COc1cccc(N2C(=O)NC(=NC3CCCCC3)C23CCCN([S+](=O)([O-])c2cccs2)C3)c1", "note": "(configuration not stated)", "activity change, negative = inhibition": "-28.6% (inactive)"},
      {"smiles": "O=C(O)CCC(=O)N1Cc2ccccc2CC2(CCCN2Cc2ccccc2)C1", "note": "(configuration not stated)", "activity change, negative = inhibition": "-22.9% (inactive)"},
      {"smiles": "CN1CC(=O)N(C2CCC2)Cc2c(NC3CCNCC3)ncnc21", "activity change, negative = inhibition": "-16.5% [at 146 µM] (inactive)"},
      {"smiles": "Cc1cc(C(=O)NC2CCCC2)c2c(C3CCNCC3)noc2n1", "activity change, negative = inhibition": "-14.4% [at 146 µM] (inactive)"},
      {"smiles": "CCc1nc2c(c(-c3ccc(OC)cc3)n1)CCN(Cc1cccc3ccccc13)CC2", "activity change, negative = inhibition": "-18.7% (inactive)"},
      {"smiles": "CCN1CCC(c2nc3ccc(C)cc3c(=O)[nH]2)CC1", "activity change, negative = inhibition": "-3.63% [at 146 µM] (inactive)"},
      {"smiles": "O=C(c1ccc2c(c1)OCO2)N1CCCC2(CC(c3ccccc3)=NO2)C1", "note": "(configuration not stated)", "activity change, negative = inhibition": "4.68% (inactive)"},
      {"smiles": "C[S+](=O)([O-])N1CC2ON=C(C(=O)NCCc3ccc(Cl)cc3)C2C1", "note": "(configuration not stated)", "activity change, negative = inhibition": "-3.95% (inactive)"},
      {"smiles": "COc1cccc(N2C(=O)NC(=NC3CCCCC3)C23CCN(CC2CC2)CC3)c1", "activity change, negative = inhibition": "-19.5% (inactive)"},
      {"smiles": "COc1ccccc1-c1cccc(CN)c1", "activity change, negative = inhibition": "18.8% [at 233 µM] (inactive)"},
      {"smiles": "COc1ccc(C(=O)N2CC(Oc3ccc4c(c3)OCO4)C2)cc1", "activity change, negative = inhibition": "10.5% [at 146 µM] (inactive)"},
      {"smiles": "O=C(C1CCCC1)N1CC2(CCN(Cc3ccc(Cl)cc3)C2)Cc2ccccc21", "note": "(configuration not stated)", "activity change, negative = inhibition": "-17.1% (inactive)"},
      {"smiles": "CN1CC(=O)N(C2CCNC2)Cc2c(NCCCN3CCCCC3)ncnc21", "note": "(configuration not stated)", "activity change, negative = inhibition": "-20.5% (inactive)"},
      {"smiles": "O=C1NCc2ccccc2CC12CCN(Cc1ccccc1Cl)C2", "note": "(configuration not stated)", "activity change, negative = inhibition": "-25.7% [at 146 µM] (inactive)"},
      {"smiles": "O=C1c2ccccc2CN1C1CCN(Cc2ccsc2)CC1", "activity change, negative = inhibition": "-5.25% [at 146 µM] (inactive)"},
      {"smiles": "COc1cccc(N2C(=O)NC(=NC3CCCC3)C23CCN(Cc2ccsc2)C3)c1", "note": "(configuration not stated)", "activity change, negative = inhibition": "-47.3% (inactive)"},
      {"smiles": "O=Cc1ccc(-c2cncc(C(=O)O)c2)cc1", "activity change, negative = inhibition": "-21.9% [at 233 µM] (inactive)"},
      {"smiles": "COc1ccc(-c2cc(C(=O)NCC(C)C)c3c(C)nn(-c4ccccc4)c3n2)cc1", "activity change, negative = inhibition": "-25.2% (inactive)"},
      {"smiles": "CCNc1ncnc2c1CN(C1CCNC1)C(=O)CN2C", "note": "(configuration not stated)", "activity change, negative = inhibition": "-18.4% [at 146 µM] (inactive)"},
      {"smiles": "Cc1ccc(CN2CCC3(Cc4ccccc4CNC3=O)C2)cc1C", "note": "(configuration not stated)", "activity change, negative = inhibition": "-25.1% [at 146 µM] (inactive)"},
      {"smiles": "COc1ccc(OC2CN(Cc3ccc(F)cc3)C2)cc1", "activity change, negative = inhibition": "0.696% [at 146 µM] (inactive)"},
      {"smiles": "O=C(c1ccccc1F)N1CCc2nc(C3CC3)nc(-c3ccc(Cl)cc3)c2C1", "activity change, negative = inhibition": "-19.9% (inactive)"}
    ]}
  ]
}
